From PubChem BioAssay
D2 PAM-1: positive allosteric modulators of human D2 dopamine receptor; 340,000 compounds, 0.34% hits; P14416; potentiation, % at 10 µM; AID 485347; HEK293 T-REx D2, calcium flux, EC20 dopamine potentiation;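 active means potentiation over 3 SD above the plate norm, cut at about 30% in these data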; further: 0% is about no effect
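Using a no-wash calcium dye in inducible, force-coupled HEK293 Trex cells expressing D2, we tracked fluorescence each second for 180 s after compound, then for 180 s after EC20 dopamine to detect augmented signalling.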
D2 antagonist: antagonists of human D2 dopamine receptor | HEK293 TREx D2 cells, calcium flux, dopamine EC80 | inhibition, % at 10 µM | AID 485344 | 340,000 compounds, 2% hits; in the data active means inhibition above about 30%; inactive means below that, where a call was filed; further: 0% is about no effect
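Calcium flux kinetic readout in an inducible HEK293 TREx D2 line plated overnight at 30 C. After 180 s compound exposure, an EC80 dopamine challenge follows with another 180 s kinetic read to detect antagonism.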
D2 PAM-2: positive allosteric modulators of human D2 dopamine receptor; 360,000 compounds, 0.23% hits; DiscoveRx D2 beta-arrestin cells, luminescence, 90 min; 100% = 57 uM dopamine signal; P14416; potentiation, % (test concentration not listed); in the data active means potentiation above about 50%; inconclusive means mostly about 30% to 49%
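PathHunter beta-arrestin assay in DiscoveRx D2 cells. Compounds were added with an EC20 of dopamine (50 nM final) for 90 min at 37 deg C. Luminescence was read 1 h after detection reagent, with 57 uM dopamine as the EC100 control.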
D2 ag-1: D2 dopamine receptor (human) agonism | HEK293 T-REx D2 cells, calcium flux agonist mode | AID 485358 | activation, % at 2 µM | 340,000 compounds, 0.53% hits | P14416;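 active means activation over 3 SD above normal in the single-dose calcium agonist read, cut at about 30% in these data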; further: 0% is about no effect
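HEK293 Trex D2 cells, tetracycline-induced, o/n 30 C 5% CO2; no-wash Ca dye, RT 30–90 min; 10-cycle baseline, 23 nl cpd added, kinetic Ca read 180 s; agonist hits = positive Ca response.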
D2 ag-2: activates the human D2 dopamine receptor; DiscoveRx PathHunter D2 beta-arrestin, luminescence, 90 min; 100% = 57 uM dopamine signal; activation, % (test concentration not listed); 360,000 compounds, 0.084% hits; AID 624465; in the data active means activation above about 40%; inconclusive means between about 15% and that limit
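DiscoveRx PathHunter D2 beta-arrestin cells (2,100/well) attached overnight, then compound-stimulated 90 min at 37 C in HBSS/10 mM HEPES/0.1% Tween-20 buffer; beta-galactosidase complementation read by luminescence after 1 h at ambient temperature. Dopamine 57 uM final (EC100) as control.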
D3 arrestin ag: activates human D3 dopamine receptor beta-arrestin recruitment; AID 720506; shares compounds with D2 ag-1; 2,300 compounds, 4% hits; DiscoveRx D3 beta-arrestin cells, luminescence, 90 min; Potency, µM (highest dose often 76.9 µM), inactives show top-dose activation, actives largely listed as activators;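 further: potency means the concentration at half of the fitted maximal effect; 100% = dopamine control response; nearly all actives have a fitted effect of over 70% in size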
Target sequence (P35462 whole entry, looked up): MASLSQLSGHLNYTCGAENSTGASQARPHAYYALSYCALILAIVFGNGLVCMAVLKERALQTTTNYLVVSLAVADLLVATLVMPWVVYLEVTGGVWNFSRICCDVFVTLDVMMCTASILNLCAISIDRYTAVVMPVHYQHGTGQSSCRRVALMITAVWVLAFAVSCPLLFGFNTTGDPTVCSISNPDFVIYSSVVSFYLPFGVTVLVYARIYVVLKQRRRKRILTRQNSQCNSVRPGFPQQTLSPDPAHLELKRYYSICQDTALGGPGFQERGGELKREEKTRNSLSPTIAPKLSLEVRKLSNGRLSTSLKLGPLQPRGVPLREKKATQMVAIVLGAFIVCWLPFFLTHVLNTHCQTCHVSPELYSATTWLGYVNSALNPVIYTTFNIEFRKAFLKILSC
D2 ag-3: activates human D2 dopamine receptor in D3 counterscreen; DiscoveRx PathHunter D2 beta-arrestin, luminescence, 90 min; response scale: percent relative to full dopamine signal; 2,300 compounds, 5.9% hits; Potency, µM (top dose mostly 76.9 µM), for the others: at the top dose activation, usual class: activators; shares compounds with D2 ag-1; further: potency means the concentration at half of the fitted maximal effect; % of control where 0% means no effect; nearly all actives have a fitted effect of over 70% in size
Starred values were filed as active, the others as inactive; ? = inconclusive; · = no result shown; ! = not confirmed by another sample. Only some compounds are listed: those with a hit (about 2.4% of all), similar ones and a draw of the others. Unless noted, the call rests on the fitted dose curve; in most records, active means well fitted activation curve with a large enough effect; inconclusive means small, poorly fitted or top-dose-only effect; inactive means flat fitted curve, though single readings scatter.

SMILES | D2 PAM-1 | D2 antagonist | D2 PAM-2 | D2 ag-1 | D2 ag-2 | D3 arrestin ag | D2 ag-3
COc1cccc(-n2cc(CNCc3cn(C)nc3-c3ccccc3F)cn2)c1 | -21.5 | 84.7* | 24.4 | 78.7* | 66.2* | 6.31µM* | 12.6µM*
O=C(CN1CCN(S(=O)(=O)c2ccc(Br)cc2)CC1)Nc1ccc(F)cc1F | 0.0 | 5.9 | -8.0 | -0.6 | 5.3 | · | ·
Cc1cccc(C(=O)NNC(=S)NC(=O)c2cccs2)c1 | 3.9 | 15.8 | -17.7 | 26.1 | -6.7 | -10.0% | -9.8%
CCN(CC(=O)Nc1ccc(NC(C)=O)cc1)C(=O)/C=C/c1ccco1 | 0.8 | -2.0 | 4.6 | 1.3 | -1.1 | · | ·
CCS(=O)(=O)N1CCC(C(=O)NCCCN2CCN(c3ccccc3F)CC2)CC1 | -17.9 | 86.4* | 17.7 | 68.7* | ? | ? | ?
Cc1ccc(C)c(N2C(=O)N(C)c3ccccc3S2(=O)=O)c1 | 6.5 | · | · | · | · | · | ·
CC(Sc1nnc(-c2cccnc2)n1N)C(=O)NCCC1=CCCCC1 (stereo not given) | -2.3 | 11.9 | -6.7 | 46.9* | 3.4 | 13.5% | 23.0%
CN1/C(=C\C(=O)Nc2ccc(Cl)cc2)C(C)(C)c2ccccc21 | 6.1 | 1.3 | -1.3 | 0.5 | 4.0 | · | ·
COc1ccc(Nc2nc(N)nc(CN3CCN(c4ccc(F)cc4)CC3)n2)cc1 | -25.2 | 16.7 | 4.6 | 42.7* | 7.2 | 1.3% | 10.6%
O=c1c2c([N+](=O)[O-])cc([N+](=O)[O-])cc2sn1Cc1ccccc1 | · | · | 8.3 | · | -7.3 | · | ·
O=C(c1cc(COc2c(F)cccc2F)on1)N1CCC(c2ccccc2F)C1 (stereo not given) | -11.4 | -5.7 | -2.7 | 0.9 | -4.8 | · | ·
CCCCN(CC)CCNC(=O)c1cc2c(-c3ccc(Cl)cc3)nn(C)c2s1 | -22.2 | 71.8* | 56.7* | 44.3*! | 74.9* | ? | 25.1µM*
COc1ccc(NC(=O)CN2CCN(c3ccccc3F)CC2)c(OC)c1 | -22.4 | · | · | · | · | · | ·
Cc1ccsc1CN1CCN(c2ccccn2)CC1 | -24.1 | 77.2* | ? | 78.8* | 49.7* | ? | 2.51µM*
CC(C)(C)OC(=O)N1CCN(C(=O)c2[nH]cnc2C(=O)NCc2ccccc2)CC1 | -3.0 | -3.1 | -9.7 | 0.1 | -3.5 | -2.9% | -2.3%
COc1cc(-c2noc(C)c2C#CC2(O)CCCCC2)cc(OC)c1OC | -16.6 | -18.1 | -7.3 | 71.7* | 4.6 | 0.0% | 2.9%
O=[N+]([O-])c1ccc(/C=C/C2=NN(c3ccccc3)C(c3ccco3)C2)cc1 (stereo not given) | 10.8 | 26.1 | -4.2 | 51.0* | -9.2 | 6.7% | 9.4%
COc1ccc(C(c2nnnn2C2CCCCC2)N2CCN(c3ccc(OC)cc3)CC2)cc1 (stereo not given) | 3.3 | -8.0 | -21.0 | -0.5 | -3.5 | · | ·
CCc1ccc(-n2nc3cc(C)c(NC(=O)c4cccc5ccccc45)cc3n2)cc1 | -0.8 | · | · | 0.0 | · | · | ·
Cn1cccc1-c1cc(C(=O)N/N=C/c2ccc([N+](=O)[O-])cc2)[nH]n1 | -6.2 | 9.9 | -4.1 | 0.4 | -4.9 | · | ·
O=C(Nc1ccccc1N1CCCCC1)c1ccc(-c2cccc(Cl)c2)o1 | 11.7 | -6.1 | -6.3 | 0.4 | -5.6 | · | ·
Cn1c(CCN2CCN(c3ccccn3)CC2)nc2cc(NC(=O)COc3ccc([N+](=O)[O-])cc3)ccc21 | -13.9 | 30.8* | 2.9 | 82.0* | 2.4 | 14.6% | 18.4%
OC(COC(c1ccc(Cl)cc1)c1ccc(Cl)cc1)CN1CCN(c2ccccn2)CC1 (stereo not given) | -19.8 | -4.1 | -17.0 | 41.8* | -1.4 | -6.8% | 6.2%
O=C(Cc1ccccc1)NCC(=O)N1CCCC1 | 5.2 | 34.6* | -6.3 | 1.5 | -2.8 | · | ·
Cc1cc(S(=O)(=O)C(CNC(=O)COc2ccc(Cl)cc2)c2cccs2)ccc1F (stereo not given) | -3.8 | · | · | 1.1 | · | · | ·
SMILES | D2 PAM-1 | D2 antagonist | D2 PAM-2 | D2 ag-1 | D2 ag-2 | D3 arrestin ag | D2 ag-3
CN(C)S(=O)(=O)c1cccc(C(=O)NCCNC(=O)c2cccc(S(=O)(=O)N(C)C)c2)c1 | 16.8 | -5.0 | -7.5 | -0.8 | -4.8 | · | ·
CN(CCCNC(=O)CCCOc1cc(=O)n(C)c2ccccc12)Cc1ccccc1 | -14.3 | 23.0 | -18.7 | 0.6 | -4.7 | · | ·
O=C(c1ccc2c(Cl)c3c(nc2c1)CCCC3)N1CCN(c2ccccc2F)CC1 | 12.5 | · | · | -0.7 | · | · | ·
COc1ccc(NC(=O)CN(C)C(=O)c2csc3c2CCCC3)cc1 | -5.8 | 13.5 | -19.4 | 0.3 | -6.0 | · | ·
O=C(NCC1CCCO1)C(=O)NCC(c1ccco1)N1CCN(c2ccc(F)cc2)CC1 (stereo not given) | 5.3 | 9.5 | -11.8 | 1.6 | -2.6 | · | ·
Cc1ccccc1NC(=O)Cc1nc(COC(=O)CSc2ccc(F)cc2)cs1 | · | · | -4.4 | · | -3.9 | · | ·
COCc1ccc(-c2c(-c3ccccc3OC)sc3cc4c(cc23)OCO4)cc1 | 7.8 | 39.9* | -6.4 | -0.4 | -2.3 | 0.9% | -3.4%
O=C1CSC(=Nc2ccccc2)N1Cc1ccccc1 | · | · | -7.2 | · | 2.1 | -5.3% | -1.1%
O=C1C[C@@H]2c3c(cccc3CN1Cc1ccc(F)cc1)C[C@@H](O)[C@H]2O | 5.2 | -3.5 | -6.7 | 1.2 | -3.2 | -4.5% | -3.0%
Cc1nc2c(c(C)nn2C(C)(C)C)c(C)c1CCC(=O)Nc1ccc(Br)cc1Br | 15.1 | · | · | -1.7 | · | · | ·
COCCN(C(=O)CNC(=O)c1ccco1)C(C(=O)NC1CCCC1)c1ccccc1F (stereo not given) | 12.2 | -15.5 | -1.7 | 0.9 | 2.2 | · | ·
CC(=O)Nc1ccc(NS(=O)(=O)c2ccc(C)cc2)cc1[N+](=O)[O-] | 0.0 | -2.7 | -7.0 | -0.6 | -0.6 | · | ·
CSc1ccc(CNC(=O)CCn2ccc3cc(S(=O)(=O)N4CCC(C)CC4)ccc32)cc1 | 2.5 | · | · | 0.8 | · | · | ·
Cc1cc(C)c(C#N)c(N2CCCC2)n1 | 1.8 | 6.3 | -2.3 | -1.0 | -1.4 | · | ·
O=C(NCCCN1CCN(c2cccc(Cl)c2)CC1)C1CCC(=O)N1Cc1ccccc1Cl (stereo not given) | -22.9 | 39.8* | -48.7 | 50.4* | 2.4 | 5.9% | ?
C=CC[n+]1c(-c2ccc(Cl)cc2Cl)csc1Nc1c(C)n(C)n(-c2ccccc2)c1=O | -16.0 | 48.9* | -28.2 | 56.6* | -7.5 | -47.9% | -10.4%
O=S(=O)(NCCCN1CCN(c2ccccc2F)CC1)c1cccc2cccnc12 | · | · | 0.8 | · | -3.5 | 16.6% | 13.6%
COc1ccc(-c2c(-c3cc(OC)cc(OC)c3)n(C)c3ccc(-c4ccc(S(N)(=O)=O)cc4)cc23)cc1 | -4.8 | -6.6 | -6.5 | 0.5 | -2.0 | -3.5% | 5.1%
CSCCC(NC(=O)c1ccccc1Cl)C(=O)Nc1ccncc1 (stereo not given) | 15.1 | -0.9 | -7.9 | 0.9 | -3.4 | 1.5% | ?
